Results: ChEMBL document CHEMBL1961873, “Compounds: GSK PKIS; Assays: Nanosyn kinase panel” (2012)
“And” between values parts separate entries of the source, which are not always exact repeats. Equal values may be shown once.

Tests used:
[1] = target: Casein kinase I isoform gamma-2 (Homo sapiens) (UniProt P78368); details: at 1 µM
[2] = target: Casein kinase I isoform gamma-3 (Homo sapiens) (UniProt Q9Y6M4); details: at 0.1 µM
[3] = target: Casein kinase I isoform gamma-3 (Homo sapiens) (UniProt Q9Y6M4); details: at 1 µM
[4] = target: Cyclin-dependent kinase 1 (Homo sapiens) (UniProt P06493); details: at 0.1 µM
Chain of Cyclin-dependent kinase 1 (Homo sapiens) (P06493 whole entry, looked up): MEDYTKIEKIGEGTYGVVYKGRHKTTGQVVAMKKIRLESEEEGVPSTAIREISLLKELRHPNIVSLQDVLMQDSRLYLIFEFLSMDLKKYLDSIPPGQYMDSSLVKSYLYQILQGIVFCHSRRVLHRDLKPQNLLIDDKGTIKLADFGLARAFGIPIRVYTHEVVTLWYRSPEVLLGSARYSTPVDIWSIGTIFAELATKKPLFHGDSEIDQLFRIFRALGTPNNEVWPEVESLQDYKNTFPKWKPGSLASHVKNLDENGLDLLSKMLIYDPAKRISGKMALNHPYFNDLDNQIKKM

[5] = target: Cyclin-dependent kinase 1 (Homo sapiens) (UniProt P06493); details: at 1 µM
[6] = target: Cyclin-dependent kinase 2 (Homo sapiens) (UniProt P24941); details: at 0.1 µM
[7] = target: Cyclin-dependent kinase 2 (Homo sapiens) (UniProt P24941); details: at 1 µM
[8] = target: Cyclin-dependent kinase 2 (Homo sapiens) (UniProt P24941); details: at 0.1 µM; remark: listed apart in the source
[9] = target: Cyclin-dependent kinase 2 (Homo sapiens) (UniProt P24941); details: at 1 µM; remark: listed apart in the source
[10] = target: T1, CDK3/Cyclin E (Homo sapiens) (UniProt P24864+Q00526); details: at 0.1 µM
T1 sequence (P24864 whole entry, looked up): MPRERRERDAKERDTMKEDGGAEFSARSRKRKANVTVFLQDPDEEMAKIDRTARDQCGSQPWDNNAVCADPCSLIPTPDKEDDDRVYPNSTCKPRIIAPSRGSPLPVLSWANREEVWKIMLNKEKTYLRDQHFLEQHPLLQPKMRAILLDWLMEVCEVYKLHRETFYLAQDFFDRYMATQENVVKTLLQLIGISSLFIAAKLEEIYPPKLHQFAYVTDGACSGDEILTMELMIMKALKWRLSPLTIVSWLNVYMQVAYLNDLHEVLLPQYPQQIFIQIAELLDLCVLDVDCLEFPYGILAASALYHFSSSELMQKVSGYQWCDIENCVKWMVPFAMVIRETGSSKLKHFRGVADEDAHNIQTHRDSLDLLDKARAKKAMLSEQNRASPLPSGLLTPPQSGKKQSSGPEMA
T1 sequence (Q00526 whole entry, looked up): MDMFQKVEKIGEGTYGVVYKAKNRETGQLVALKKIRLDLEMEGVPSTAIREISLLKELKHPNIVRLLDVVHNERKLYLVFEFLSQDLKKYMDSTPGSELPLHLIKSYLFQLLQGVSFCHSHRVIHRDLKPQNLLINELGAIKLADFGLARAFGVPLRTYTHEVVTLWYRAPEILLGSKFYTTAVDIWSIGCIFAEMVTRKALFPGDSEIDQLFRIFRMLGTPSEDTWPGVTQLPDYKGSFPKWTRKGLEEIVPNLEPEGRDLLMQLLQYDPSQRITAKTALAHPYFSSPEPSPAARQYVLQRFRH

[11] = target: T1, CDK3/Cyclin E (Homo sapiens); details: at 1 µM
[12] = target: Cyclin-dependent kinase 4 (Homo sapiens) (UniProt P11802); details: at 0.1 µM
Chain of Cyclin-dependent kinase 4 (Homo sapiens) (P11802 whole entry): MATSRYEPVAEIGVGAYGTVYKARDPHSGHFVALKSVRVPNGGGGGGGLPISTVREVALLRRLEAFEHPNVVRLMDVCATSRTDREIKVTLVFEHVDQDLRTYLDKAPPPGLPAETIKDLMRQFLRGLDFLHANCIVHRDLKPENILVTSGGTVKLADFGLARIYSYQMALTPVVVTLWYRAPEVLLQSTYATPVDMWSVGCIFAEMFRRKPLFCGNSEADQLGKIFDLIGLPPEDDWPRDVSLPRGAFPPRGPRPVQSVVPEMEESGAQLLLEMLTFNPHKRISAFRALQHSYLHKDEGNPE

[13] = target: Cyclin-dependent kinase 4 (Homo sapiens) (UniProt P11802); details: at 1 µM
[14] = target: Cyclin-dependent kinase 5 (Homo sapiens) (UniProt Q00535); details: at 0.1 µM
Chain of Cyclin-dependent kinase 5 (Homo sapiens) (Q00535 whole entry, looked up): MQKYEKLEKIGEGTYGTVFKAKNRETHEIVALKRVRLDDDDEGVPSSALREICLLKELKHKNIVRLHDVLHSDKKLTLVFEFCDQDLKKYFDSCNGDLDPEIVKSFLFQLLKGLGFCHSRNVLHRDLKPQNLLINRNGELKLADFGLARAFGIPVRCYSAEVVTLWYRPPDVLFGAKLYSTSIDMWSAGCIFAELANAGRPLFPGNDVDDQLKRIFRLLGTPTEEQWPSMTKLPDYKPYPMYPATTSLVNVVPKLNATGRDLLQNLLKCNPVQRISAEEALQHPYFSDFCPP

[15] = target: Cyclin-dependent kinase 5 (Homo sapiens) (UniProt Q00535); details: at 1 µM
[16] = target: Cyclin-dependent kinase 6 (Homo sapiens) (UniProt Q00534); details: at 0.1 µM
Chain of Cyclin-dependent kinase 6 (Homo sapiens) (Q00534 whole entry): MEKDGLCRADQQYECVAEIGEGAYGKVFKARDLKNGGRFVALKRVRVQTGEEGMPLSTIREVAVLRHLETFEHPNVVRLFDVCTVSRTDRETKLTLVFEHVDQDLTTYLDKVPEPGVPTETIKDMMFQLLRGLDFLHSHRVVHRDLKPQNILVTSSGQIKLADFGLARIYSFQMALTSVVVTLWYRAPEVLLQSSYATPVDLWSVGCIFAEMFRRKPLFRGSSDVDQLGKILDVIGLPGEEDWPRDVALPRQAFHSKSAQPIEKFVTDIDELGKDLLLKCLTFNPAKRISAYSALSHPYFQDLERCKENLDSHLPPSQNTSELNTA

[17] = target: Cyclin-dependent kinase 6 (Homo sapiens) (UniProt Q00534); details: at 1 µM
[18] = target: Dual specificity protein kinase CLK2 (Homo sapiens) (UniProt P49760); details: at 0.1 µM
Chain of Dual specificity protein kinase CLK2 (Homo sapiens) (P49760 whole entry, looked up): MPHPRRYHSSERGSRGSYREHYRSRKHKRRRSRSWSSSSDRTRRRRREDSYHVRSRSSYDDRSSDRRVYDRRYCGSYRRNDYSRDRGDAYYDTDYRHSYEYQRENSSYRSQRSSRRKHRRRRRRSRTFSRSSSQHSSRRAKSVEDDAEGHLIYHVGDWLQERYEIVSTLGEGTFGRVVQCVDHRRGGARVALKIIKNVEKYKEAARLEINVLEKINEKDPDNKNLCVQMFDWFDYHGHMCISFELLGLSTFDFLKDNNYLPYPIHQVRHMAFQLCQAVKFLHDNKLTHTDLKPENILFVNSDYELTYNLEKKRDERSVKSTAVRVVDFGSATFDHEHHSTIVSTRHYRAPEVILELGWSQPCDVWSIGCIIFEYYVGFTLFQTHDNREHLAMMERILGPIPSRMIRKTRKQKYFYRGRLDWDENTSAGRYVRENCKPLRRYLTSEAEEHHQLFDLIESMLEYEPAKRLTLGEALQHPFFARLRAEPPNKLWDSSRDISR

[19] = target: Dual specificity protein kinase CLK2 (Homo sapiens) (UniProt P49760); details: at 1 µM
[20] = target: Dual specificity protein kinase CLK3 (Homo sapiens) (UniProt P49761); details: at 0.1 µM
Chain of Dual specificity protein kinase CLK3 (Homo sapiens) (P49761 whole entry, looked up): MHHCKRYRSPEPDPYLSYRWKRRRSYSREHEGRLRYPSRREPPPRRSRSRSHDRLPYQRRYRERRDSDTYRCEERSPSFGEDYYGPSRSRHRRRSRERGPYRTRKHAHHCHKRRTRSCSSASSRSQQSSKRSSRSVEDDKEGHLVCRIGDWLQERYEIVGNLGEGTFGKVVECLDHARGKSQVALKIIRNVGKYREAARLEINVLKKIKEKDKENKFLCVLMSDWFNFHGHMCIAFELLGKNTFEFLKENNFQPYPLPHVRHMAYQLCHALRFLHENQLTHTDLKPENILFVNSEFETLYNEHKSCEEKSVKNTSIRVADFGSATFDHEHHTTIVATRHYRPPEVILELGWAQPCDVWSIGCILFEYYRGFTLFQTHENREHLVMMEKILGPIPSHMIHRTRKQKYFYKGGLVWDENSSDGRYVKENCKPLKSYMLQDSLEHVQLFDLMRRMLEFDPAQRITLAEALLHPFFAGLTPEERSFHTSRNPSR

Chain of Casein kinase I isoform gamma-2 (Homo sapiens) (P78368 whole entry, looked up, canonical isoform): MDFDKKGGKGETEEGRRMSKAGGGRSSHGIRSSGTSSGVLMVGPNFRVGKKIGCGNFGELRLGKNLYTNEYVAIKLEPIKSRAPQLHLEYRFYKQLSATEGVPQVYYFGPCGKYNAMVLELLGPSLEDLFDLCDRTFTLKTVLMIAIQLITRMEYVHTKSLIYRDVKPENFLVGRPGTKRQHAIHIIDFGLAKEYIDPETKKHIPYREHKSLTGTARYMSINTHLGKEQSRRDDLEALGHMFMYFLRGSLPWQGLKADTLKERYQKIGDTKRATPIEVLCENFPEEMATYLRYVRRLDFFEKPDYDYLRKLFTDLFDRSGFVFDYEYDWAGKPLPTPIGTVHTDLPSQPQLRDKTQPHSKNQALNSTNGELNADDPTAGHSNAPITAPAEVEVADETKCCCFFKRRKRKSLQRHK
Chain of Casein kinase I isoform gamma-3 (Homo sapiens) (Q9Y6M4 whole entry, looked up, canonical isoform): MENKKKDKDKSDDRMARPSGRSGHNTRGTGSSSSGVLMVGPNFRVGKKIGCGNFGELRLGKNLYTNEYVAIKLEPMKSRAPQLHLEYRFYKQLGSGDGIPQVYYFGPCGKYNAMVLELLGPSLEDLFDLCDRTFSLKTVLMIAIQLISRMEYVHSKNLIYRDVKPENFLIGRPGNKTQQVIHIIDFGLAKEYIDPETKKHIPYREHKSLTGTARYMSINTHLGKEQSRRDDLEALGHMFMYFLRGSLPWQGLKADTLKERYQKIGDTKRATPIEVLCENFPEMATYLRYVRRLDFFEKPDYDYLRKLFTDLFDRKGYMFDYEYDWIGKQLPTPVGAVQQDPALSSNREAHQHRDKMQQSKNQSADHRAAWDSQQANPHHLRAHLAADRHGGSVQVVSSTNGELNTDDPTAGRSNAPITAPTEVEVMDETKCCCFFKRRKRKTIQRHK

Structure (SMILES)	inhibition [1]	inhibition [2]	inhibition [3]	inhibition [4]	inhibition [5]	inhibition [6]	inhibition [7]	inhibition [8]	inhibition [9]	inhibition [10]	inhibition [11]	inhibition [12]	inhibition [13]	inhibition [14]	inhibition [15]	inhibition [16]	inhibition [17]	inhibition [18]	inhibition [19]	inhibition [20]
COc1cc(Nc2ncc(-c3ccccc3)o2)cc(OC)c1	5.36%	5.09%	3.43%	0.36%	4.4%	1.87%	12.7%	3.39%	15.1%	-1.04%	6.13%	3.96%	14.9%	-0.03%	6.57%	4.07%	29.8%	2.97%	2.12%	0.59%
CCCNc1cccc(-n2ncc3c(N/N=C/c4ccncc4)ncnc32)c1	1.01%	1.29%	0.9%	2.68%	22.5%	7.1%	42.1%	1.17%	9.16%	0.47%	9.63%	0.2%	9.54%	1.35%	12.6%	3.25%	10.1%	3.08%	10.9%	0.61%
CCn1c(-c2nonc2N)nc2cncc(C(=O)NCCNC)c21	5.17%	3.69%	3.84%	0.45%	0.67%	0.58%	3.6%	2.89%	5.11%	-2.24%	0.12%	1.73%	3.94%	-0.65%	0.97%	-0.66%	1.38%	1.2%	10.5%	-2.71%
COc1c(C(N)=O)cc(-c2ccc(Cl)cc2)cc1-c1ccc(S(N)(=O)=O)cc1	5.53%	3.12%	5.9%	2.31%	-0.03%	3.12%	3.62%	2.17%	3.13%	-4.73%	-0.77%	3.98%	3.06%	0.65%	0.17%	-0.9%	-0.36%	3.22%	5.16%	0.71%
CN(c1ccc(NC(=O)NCCN2CCOCC2)cc1)c1ccnc(Nc2ccc(CS(C)(=O)=O)cc2)n1	1.47%	2.29%	2.32%	-0.38%	2.55%	1.15%	11.3%	3.19%	4.7%	0.76%	0.92%	0.98%	2.06%	0.44%	2.44%	5.26%	4.21%	-0.8%	2.52%	0.77%
NS(=O)(=O)c1ccc(N/N=C2\C(=O)Nc3ccc(C(=O)NCc4ccncc4)cc32)cc1	4.22%	1.86%	5.91%	31.4%	71.3%	84.9%	110%	78%	86.2%	53.2%	96.3%	14%	52.3%	47.7%	79.1%	8.64%	58.6%	2.87%	36.8%	1.92%
c1ccc(-c2n[nH]cc2-c2ccnc(-c3ccc(OCCn4ccnc4)cc3)c2)nc1	4.02%	0.42%	5.22%	-0.35%	1.46%	1.03%	-8.72%	2.23%	5.64%	2.33%	0.94%	1.86%	6.97%	1.11%	4.49%	1.43%	10%	0.61%	1.21%	3.95%
N#Cc1ccc2c(-c3ccnc(NC4CC4)n3)c(-c3ccc(F)cc3)nn2c1	3.98%	2.06%	5.03%	0.15%	-0.22%	1.26%	0.36%	1%	0.3%	-0.85%	-1.23%	-0.21%	1.61%	-0.1%	-0.13%	-1.07%	2.32%	-0.43%	-1.71%	-0.22%
O=C(O[C@H]1CN[C@H](C#Cc2cc3ncnc(Nc4ccc5c(ccn5Cc5cc(F)ccc5F)c4)c3s2)C1)N1CCOCC1	5.86%	2.96%	4.98%	-0.04%	1.97%	1.56%	4.93%	3.67%	2.07%	4.08%	-2.16%	2.17%	1.93%	1.09%	0.14%	-1.14%	1.5%	1.29%	0.52%	1.27%
COc1cccc(-n2ncc3c(N/N=C/c4ccc(C(=O)NCCN(C)C)cc4)ncnc32)c1	8.69%	1.94%	11.9%	44.7%	77.2%	36.1%	89.9%	13.4%	48.4%	5.6%	50.1%	40.6%	71.4%	37.9%	74.3%	47.9%	81.5%	21.6%	73.7%	5.88%
CS(=O)(=O)CCNCc1ccc(-c2ccc3ncnc(Nc4ccc(OCc5cccc(C(F)(F)F)c5)cc4)c3c2)o1	3.89%	3.14%	2.45%	1.34%	0.34%	2.27%	1.87%	2.01%	3.44%	-1.58%	1.01%	3.72%	2.89%	0.15%	0.08%	0.44%	1.5%	0.99%	1.97%	1.09%
COc1cc(N2CCN(C(C)C)CC2)ccc1Nc1nc(Nc2cccc3ncccc23)c2cc[nH]c2n1	-1.47%	-2.11%	0.2%	1.38%	4.94%	1.96%	3.44%	2.69%	4.49%	1.33%	-2.06%	-0.07%	1.11%	1.69%	4.66%	1.04%	8.48%	4.18%	20.7%	-0.15%
NS(=O)(=O)c1cccc(N/C=C2\C(=O)Nc3ccccc32)c1	12.7%	5.4%	14%	2.85%	7.45%	4.87%	8.39%	5.07%	16%	4.56%	11.3%	5.5%	18.1%	2.87%	16.5%	2.67%	55.6%	2.13%	13.7%	1.92%
COc1ccccc1-c1cc(/C=C2\C(=O)Nc3ncc(Br)cc32)cc(Br)c1O	6.34%	4.08%	3.37%	3.53%	5.31%	2.84%	-1.47%	7.89%	9.34%	5.76%	1.11%	5.08%	7.62%	4.84%	4.91%	1.08%	6.64%	1.63%	5.09%	2.35%
N#Cc1cccc(Nc2ncc(-c3ccccc3)o2)c1	2.13%	1.94%	4.11%	2.78%	17.1%	6.59%	44.4%	7.57%	40.1%	10.1%	40.2%	3.86%	26.7%	4.45%	30.5%	21.9%	63%	1.44%	9.1%	1.7%
CNC(=O)c1sc(-n2cnc3cc(OC)c(OC)cc32)cc1OCc1ccccc1C(F)(F)F	3.65%	3.86%	4.26%	0.69%	2.03%	0.22%	1.77%	2.17%	3.8%	0.35%	-1.01%	1.64%	3.5%	0.36%	1.5%	-0.46%	1.53%	1.74%	-1.57%	0.24%
Nc1ncnc2occ(-c3ccc(NC(=O)Nc4cc(C(F)(F)F)ccc4F)cc3)c12	4.53% and -0.27%	0.69% and 0.19%	6.26% and 0.91%	2.66% and 1.33%	11.4% and 4.55%	2.5% and 0.72%	13.5% and 5.32%	2.09% and 0.45%	15.5% and 5.95%	1.13% and 2.46%	26.3% and 17%	2.18% and -1.12%	7.72% and 1.95%	2.15% and 1.3%	10.4% and 4.77%	2.49% and -1.62%	6.94% and -0.12%	-0.16% and 0.05%	2.32% and 0.92%	-0.08% and 0.74%
Fc1ccc(Nc2nccc(-c3c(-c4ccc(C(F)(F)F)cc4)nn4ncccc34)n2)cc1F	4.13%	3.32%	3.74%	-0.65%	0.76%	1.15%	-0.44%	3.94%	3.93%	0.39%	-0.37%	2.28%	2.36%	0.28%	0.64%	1.44%	1.37%	2.15%	1.63%	2.2%
CC(C)c1ccc(-c2cc(-c3c[nH]nc3-c3ccccn3)ccn2)cc1	1.17%	-0.24%	3.43%	-0.07%	2.01%	1.87%	-0.02%	1.12%	1.4%	-1.25%	-1.28%	1.25%	1.46%	0.18%	0.36%	-1.5%	1.16%	0.9%	-0.14%	0.15%
COc1ccc(Nc2ncc(-c3ccccc3)o2)cc1OC	4.12%	-0.65%	3.3%	8.02%	29.9%	8.91%	31.6%	7.2%	27.6%	6.29%	22.2%	5.15%	14%	11.1%	45.7%	-1.71%	23.4%	0.23%	5.9%	2%
COc1cccc(Nc2nccc(-c3cnn4ncccc34)n2)c1	47.2%	3.61%	38.6%	63.9%	79.2%	72.8%	105%	64.7%	78.6%	42.2%	91.4%	56.5%	76.9%	59.3%	78%	49.5%	80.5%	93.9%	98.2%	23.2%
O=C(O[C@H]1CN[C@H](C#Cc2cc3ncnc(Nc4ccc5c(cnn5Cc5ccccc5)c4)c3s2)C1)N1CCOCC1	0.77%	-1.09%	1.79%	2.44%	4.08%	0.92%	-1.09%	3.48%	2.34%	-0.1%	-1.05%	0.36%	3.2%	2.53%	3.35%	-1.23%	0.26%	-1.51%	-0.74%	-0.96%
O=C(O[C@H]1CN[C@H](C#Cc2cc3ncnc(Nc4ccc(OCc5cccc(F)c5)c(Cl)c4)c3s2)C1)N1CCOCC1	5.59%	4.52%	3.53%	0.36%	1.18%	1.57%	-1.38%	4.21%	2.99%	2.77%	-3.23%	2.11%	2.33%	0.49%	-0.57%	1.23%	-0.42%	-0.15%	-0.4%	2.68%
CS(=O)(=O)Nc1ccc(-c2ccc3c(NC(=O)C4CC4)n[nH]c3c2)cc1	4.11%	4.47%	2.66%	0.29%	3.65%	2.2%	6.28%	2.71%	5.01%	0.71%	6.25%	2.19%	6.78%	0.45%	1.18%	7.5%	36.3%	0.87%	3.05%	1.51%
CS(=O)(=O)CCNCc1ccc(-c2ccc3ncnc(Nc4ccc(OCc5ccccc5)cc4)c3c2)o1	2.81%	2.43%	1.23%	0.68%	-4.99%	1.6%	2.53%	2.45%	3.9%	-1.1%	-0.81%	1.16%	2.98%	0.58%	2.07%	-1.55%	1.12%	0.03%	0.73%	0.41%
Nc1nccc(-c2c(-c3ccc(F)cc3)ncn2C2CCNCC2)n1	1.81% and 6.64%	-1.77% and 1.52%	15.6% and 20.3%	0.24% and 0.46%	2.44% and 1.3%	4.08% and 1.21%	-7.29% and 6.19%	-1.76% and 0.82%	-0.76% and 1.53%	-0.31% and 0.39%	-1.14% and -1.16%	0.24% and -0.14%	0.89% and 0.97%	0.29% and 0.63%	1.43% and 1.29%	-5.67% and 1.15%	-4.19% and 1.96%	2.07% and 0.24%	11.9% and 2.02%	-0.13% and 1.41%
